From PubChem BioAssay AID504832 (National Center for Advancing Translational Sciences (NCATS), 2011)
Hit rate of the full screen: of about 310,000 compounds, about 18,000 (5.8%) were called active. A call without a number means that no potency is given here. Roughly 22% stayed inconclusive and do not appear here. The full list was thinned out, with actives kept by preference. Unmarked numbers belong to inactive results. Calls come from the whole dose curve; as a rule, active = well fitted inhibition curve with a large enough effect; inconclusive = small, poorly fitted or top-dose-only effect, or another doubt; inactive = no such curve, though single readings can be large or run the other way.

Assay: Primary qHTS for delayed death inhibitors of the malarial parasite plastid, 48 hour incubation
Details: P. falciparum luciferase growth in erythrocytes; series mostly up to 28.7 µM
In short: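 Here the parasites carry a stable luciferase gene and grow inside erythrocytes in Albumax-based RPMI medium with compound for one erythrocytic cycle. Activity is scored as loss of luminescent signal.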
Potency is the fitted concentration of half-maximal effect.

Row | SMILES | Potency | activity change, negative = inhibition
1 | COc1cc(/C=C2\CCCc3c2nc2ccccc2c3C(=O)O)cc(Cl)c1O | inactive | –
2 | COc1cc2c(cc1O)[C@H](Cc1ccc(Oc3cc(C[C@@H]4NCCc5cc(OC)c(O)cc54)ccc3O)cc1)NCC2 | 0.738 µM (active) | –
3 | Cc1cc(Nc2ccc(Cl)cc2)nc(N2CCOCC2)n1 | inactive | –
4 | Cc1nn(C)c(Cl)c1CN1CCC(Oc2ccc(C(=O)N3CCCC3)cc2)CC1 | inactive | –
5 | O=C(CN1CCc2cc3c(cc2C1)OCCCO3)Nc1ccccc1 | inactive | –
6 | CCn1c(=O)c(C(=O)NCc2ccc3c(c2)OCO3)c(O)c2ccccc21 | inactive | –
7 | O=C(NCCN1CCN(Cc2ccccc2)CC1)c1cc2c(=O)[nH]c3ccccc3c2s1 | 10.4 µM (active) | –
8 | O=C1CC[C@H](O)CCN1[C@H](CSc1ccc(Br)cc1)Cc1ccccc1 | inactive | –
9 | CC1(C)Cc2c(sc(NC(=O)C(=O)N3CCOCC3)c2C#N)CO1 | inactive | –
10 | Cc1cccn2c(=O)c3cc(C(=O)NCCN4CCOCC4)c(=N)n(Cc4cccnc4)c3nc12 | inactive | –
11 | Cc1cnc(C(=O)Oc2cccc(Cl)c2Cl)cn1 | inactive | –
12 | COc1ccccc1CNC(=O)CSc1nc(=O)n(Cc2ccncc2)c2c1CCC2 | 11.7 µM (active) | –
13 | Cc1cc2c(cc1C)NC(c1ccccn1)C1=C(CC(C)(C)CC1=O)N2 (stereo not given) | 10.4 µM (active) | –
14 | O=C(Cc1ccccc1)NNC(=O)C1CCN(c2ncccn2)CC1 | inactive | –
15 | CNS(=O)(=O)c1ccc(NC(=O)C2CC(=O)N(c3ccc(Cl)cc3)C2)cc1 (stereo not given) | inactive | –
16 | c1ccc(-c2cnc(CN3CCN(c4ccccc4)CC3)o2)cc1 | inactive | –
17 | COc1cc(N=Cc2c(O)c3ccccc3oc2=O)c(OC)cc1Cl | inactive | –
18 | CCOC(=O)c1c(NC(=O)C2CCN(S(=O)(=O)c3ccc(Cl)cc3)CC2)sc2c1CCCC2 | 8.28 µM (active) | –
19 | O=C(OC1CCOC1=O)c1cccc(S(=O)(=O)Nc2ccc(F)cc2)c1 (stereo not given) | inactive | –
20 | COc1ccc(OC)c(S(=O)(=O)n2c([N+](=O)[O-])cnc2C)c1 | inactive | –
21 | Cc1ccc2c(c1)N(CC(=O)NCCCN1CCCCC1)C(=O)c1cccnc1O2 | inactive | –
22 | Cn1c(=O)c2c(nc(NCCNC(=O)c3ccco3)n2Cc2ccccc2F)n(C)c1=O | inactive | –
23 | COc1ccccc1N1CC(C(=O)Nc2nnc(SCC(=O)NCC3CCCO3)s2)CC1=O (stereo not given) | inactive | –
24 | NC(=O)c1ccsc1NC(=O)COC(=O)Cc1n[nH]c(=O)c2ccccc12 | inactive | –
25 | N#Cc1c2c(c(N3CCN(CCO)CC3)n3c1nc1ccccc13)CCCC2 | 0.828 µM (active) | –

Row | SMILES | Potency | activity change, negative = inhibition
26 | CC(C)c1ccc(NC2CCCN(C(=O)c3ccncc3)C2)cc1 (stereo not given) | 5.86 µM (active) | –
27 | CCCOc1ccc(Cc2c(O)nc(SC)[nH]c2=O)cc1C | inactive | –
28 | CCOC(=O)c1c(NC(=O)Cn2nc(C(F)(F)F)cc2C)sc2c1CCC2 | 14.7 µM (active) | –
29 | Cc1c(Cl)c([N+](=O)[O-])nn1CC(=O)NCCCN1CCOCC1 | inactive | –
30 | Cc1ccc(CN(CC(=O)NCC2CCCO2)S(=O)(=O)c2ccc(C)cc2)cc1 (stereo not given) | inactive | –
31 | COc1ccccc1-c1nc(SC)n[nH]1 | inactive | –
32 | CCC(NC(=O)c1cc(COc2ccc(F)c(F)c2)on1)c1ccncc1 (stereo not given) | inactive | –
33 | CCOC(=O)c1c(C)[nH]c(C(=O)OCC(=O)N2CCCC2=O)c1C | inactive | –
34 | CCC(C(=O)N1CCN(S(=O)(=O)c2sc(C(=O)O)c(C)c2C(=O)O)CC1)c1ccccc1 (stereo not given) | inactive | –
35 | Cc1nn(C)cc1CNC(=O)Nc1ccc(Cl)cc1 | inactive | –
36 | COc1cccc(N2CCN(c3ccc4nnc(CCC(=O)N5CCN(C)CC5)n4n3)CC2)c1 | inactive | –
37 | COC(=O)c1ccc(NCC(=O)N2CCCCCC2)cc1 | inactive | –
38 | O=C1[C@H]2[C@@H](c3ccc(F)cc3)N3C(=O)N(c4ccc(C(F)(F)F)cc4)C(=O)[C@@]3(Cc3ccccc3)[C@H]2C(=O)N1C1CCCCC1 | 4.65 µM (active) | –
39 | Cc1ccc(S(=O)(=O)N2CCOCC2)cc1C(=O)NCc1ccc(F)cc1 | inactive | –
40 | N#C/C(=C\c1ccc(-c2cccc([N+](=O)[O-])c2)o1)C(=O)NCCN1CCOCC1 | 10.4 µM (active) | –
41 | CCN(CC(=O)NCC(=O)Nc1cccc(C)c1C)Cc1ccccc1 | inactive | –
42 | Cc1ccccc1C(=O)NC(=S)Nc1ccc(N2CCN(C(=O)c3ccccc3)CC2)cc1 | inactive | –
43 | Cc1ccc(-c2nn(-c3ccccc3)cc2CN(Cc2ccccc2)C(=O)CCC(=O)O)o1 | inactive | –
44 | COc1ccccc1-c1n[nH]c2c1[C@H](C)CC[C@H]2C(C)C | inactive | –
45 | C/C(=N\NC(=O)Cc1ccc(F)cc1)c1ccc(F)cc1 | inactive | –
46 | Cc1ccc(NS(=O)(=O)c2ccc(N/N=C/c3ccccc3OCC(=O)O)c([N+](=O)[O-])c2)c(C)c1 | 11.7 µM (active) | –
47 | CC(C)C(NC(=O)c1c(F)cccc1F)C(=O)NCc1ccncc1 (stereo not given) | inactive | –
48 | COc1ccc(C)cc1NC(=O)NCc1ccccn1 | – | -13% [at 5.75 µM]
49 | O=C(CSC1=NS(=O)(=O)c2cc(F)ccc2N1)Nc1ccccc1F | inactive | –
50 | O=C(/C=C(O)/C=C/c1ccc(O)cc1)/C=C/c1ccc(O)cc1 | inactive | –

Row | SMILES | Potency | activity change, negative = inhibition
51 | CC(C)C(c1nnnn1C(C)(C)C)N1CCN(Cc2cccnc2)CC1 (stereo not given) | inactive | –
52 | COCCN1C(=O)C(=O)/C(=C(/O)c2ccc(S(=O)(=O)N3CCOCC3)cc2)C1c1ccc(O)c(OC)c1 (stereo not given) | inactive | –
53 | COCCn1c(C)cc(C(=O)CSc2nnc(C3CC3)n2C2CC2)c1C | inactive | –
54 | Cc1ccsc1-c1cc(C(=O)O)c2c(ccc3ccccc32)n1 | inactive | –
55 | C=CCC(NC(=O)Cc1ccccc1)C(=O)NCCC (stereo not given) | inactive | –
56 | Cc1cccnc1NC(=O)c1cccc(S(=O)(=O)N2CCN(c3ccc(F)cc3)CC2)c1 | inactive | –
57 | CN(Cc1c(F)cccc1Cl)C(=O)CNC(=O)c1ccc2c(c1)OCO2 | inactive | –
58 | O=C(CSc1nc(C2CC2)nc2ccccc12)Nc1cccc(O)c1 | inactive | –
59 | COc1ccc(-n2c(-c3ccc(OC)c(OC)c3)n[nH]c2=S)cc1 | inactive | –
60 | COc1cc([N+](=O)[O-])ccc1NC(=O)COC(=O)CCOc1ccc(C)cc1 | inactive | –
61 | CC(NC(=O)c1ccccc1C(=O)O)c1ccc(-n2ccnc2)cc1 (stereo not given) | inactive | –
62 | Cc1nc(Cl)c2oc3ccccc3c2n1 | inactive | –
63 | COC(CNC(=O)c1ccc2c(c1)ncn2-c1cc(C)cc(C)c1)OC | inactive | –
64 | COc1cccc(N(C(=O)c2snc(C(N)=O)c2N)C(C(=O)NCC2CCCO2)c2c[nH]c3ccccc23)c1 (stereo not given) | 9.28 µM (active) | –
65 | CC(=O)c1c(C)[nH]c(C(=O)OCC(=O)Nc2c(C)n(C)n(-c3ccccc3)c2=O)c1C | inactive | –
66 | Cc1cc(C)c2c(=O)[nH]c(SCC(=O)Nc3ccc(Br)cc3)nc2n1 | inactive | –
67 | Cc1ccc(OCC(=O)Nc2ccc(C(=O)O)cc2NC(=O)COc2ccc(C)c(C)c2)cc1C | inactive | –
68 | COCCNC(=O)c1ccc2c(c1)ncn2-c1ccc(C)c(Cl)c1 | inactive | –
69 | CSCCC(NC(=O)c1ccc(Cl)cc1Cl)C(=O)NNC(=O)c1csc(N2CCOCC2)n1 (stereo not given) | inactive | –
70 | Cc1ccccc1-n1c(SCC(=O)Nc2cccc3ccccc23)nc(O)cc1=O | 13.1 µM (active) | –
71 | CN(C)S(=O)(=O)c1ccc(C(=O)NCCN=C2NS(=O)(=O)c3ccccc32)cc1 | inactive | –
72 | CSCCC(NC(=O)c1ccco1)C(=O)NCCc1ccc(F)cc1 (stereo not given) | inactive | –
73 | COC(=O)CN(C(=S)Nc1ccc(Cl)cc1)C1CC(=O)N(c2ccc(OC)cc2)C1=O (stereo not given) | inactive | –
74 | CCn1c(SCC(=O)NC2CC2)nnc1-c1ccccn1 | inactive | –
75 | Cc1nc2c(c(=O)n1Cc1ccco1)c1nc3ccccc3nc1n2Cc1ccccc1 | 9.28 µM (active) | –

Row | SMILES | Potency | activity change, negative = inhibition
76 | CN(CC(=O)Nc1ccc(Cl)cc1)C(=O)c1ccc(COc2ccccc2)cc1 | inactive | –
77 | O=C(CN1CCOCC1)Nc1ccccc1 | inactive | –
78 | COc1ccc(-c2[nH]ncc2CN(C)Cc2c(C)n[nH]c2C)c(OC)c1 | inactive | –
79 | Clc1ccc(CSc2nnc(/C=C/c3ccccc3)o2)c(Cl)c1 | inactive | –
80 | Cc1ccc(C(=O)OCC(=O)NC(=O)Cc2ccccc2)c(O)c1 | inactive | –
81 | C=CCN1CCN(C(=O)CCCc2ccccc2)CC1 | inactive | –
82 | Cc1ccc(NC(=O)COC(=O)CN2CCCCCC2=O)c(C)c1 | inactive | –
83 | O=C(CSc1nnc(Nc2ccccc2F)s1)NC1CCCC1 | inactive | –
84 | COc1ccc(N(C(=O)c2cccnc2)S(=O)(=O)c2ccc3c(c2)n(C)c(=O)n3C)cc1 | inactive | –
85 | CCCCn1c(N)c(N(CCC(C)C)C(=O)CC2OC(=O)c3ccccc32)c(=O)[nH]c1=O (stereo not given) | 8.28 µM (active) | –
86 | Cc1cccc([C@@H]2[C@@H]3C(=O)N(Cc4ccccc4)C(=O)[C@@H]3[C@]3(Cc4ccc(Cl)cc4)C(=O)N(c4cccc(Cl)c4)C(=O)N23)c1 | 4.15 µM (active) | –
87 | CSCc1cc(N2CCOCC2)nc(SCc2ccc(Cl)cc2Cl)n1 | 13.1 µM (active) | –
88 | CCOC(=O)C1=C(CC)Nc2ccccc2N=C1N | inactive | –
89 | Clc1ccc2c(c1)C1=C(C(c3ccncc3)O2)C(c2ccc(Br)cc2)n2ncnc2N1 (stereo not given) | 13.1 µM (active) | –
90 | CC(=O)c1cccc(NC(=O)CN2C(=O)c3cccnc3Oc3ccc(Cl)cc32)c1 | 13.1 µM (active) | –
91 | CCOc1cc(/C=N/Nc2cc(C)nc3ccc(C)cc23)ccc1O | inactive | –
92 | N[C@@H](Cc1ccccc1)C(=O)N1CCOCC1 | inactive | –
93 | COc1ccc(N2C(=O)c3ccccc3NC2c2ccc(OC)c(CN3CCOCC3)c2)cc1 (stereo not given) | inactive | –
94 | COc1ccc(NC(=O)NN2CCN(C)CC2)c(OC)c1 | inactive | –
95 | Cc1cc2cc(CNC(=O)c3ccc(S(=O)(=O)N4CCOCC4)cc3)ccc2[nH]1 | 13.1 µM (active) | –
96 | Cc1ccc(NC(=O)CCN2C(=O)c3ccccc3C2=O)cc1C | inactive | –
97 | O=Cc1c(NCCCN2CCCC2=O)c2ccccc2[nH]c1=O | inactive | –
98 | CCOc1ccccc1NC(=O)NC1CCCCCCC1 | inactive | –
99 | COc1ccc(CNC(=O)CN(C(=O)c2csnn2)c2cnc3ccccc3c2)cc1 | inactive | –
100 | O=C1/C(=C/c2ccc(F)cc2)SC(=S)N1CCCC(=O)N1CCCCC1CCO (stereo not given) | 11.7 µM (active) | –
